Data published in PubChem BioAssay AID1159580 (chemical genetic matrix, 2015).
Screen size: about 5,500 compounds; about 2,000 (36%) were called active. Roughly 18% stayed inconclusive and do not appear here. Rule as the data show it: active = normalized growth mostly below about 0.91 (no sharp cut-off); inconclusive = no clear call, values can overlap the other calls; inactive = mostly above about 0.92. The list shows a part of the results.

Test: chemical genetic growth profiling, strain panel (AID 1159580);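 also: tested at 20 µM; growth read once vehicle control cultures reached saturation at 30 °C; 1 = growth at the plate median or of vehicle wells; lower values mean less growth of the strain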
Settings: S. cerevisiae deletion strains, growth OD
[1] = locus YDL101C, strain DUN1, stronger effect = lower value
[2] = locus YHR030C, strain SLT2, stronger effect = lower value
[3] = locus YAR019C, strain CDC15, stronger effect = lower value
[4] = locus YBL105C, strain PKC1, stronger effect = lower value
[5] = locus YBR135W, strain CKS1, stronger effect = lower value
[6] = locus YBR136W, strain MEC1, stronger effect = lower value
[7] = locus YBR160W, strain CDC28, stronger effect = lower value
[8] = locus YDL017W, strain CDC7, stronger effect = lower value
[9] = locus YDL028C, strain MPS1, stronger effect = lower value
[10] = locus YDL108W, strain KIN28, stronger effect = lower value
[11] = locus YDL132W, strain cdc53, stronger effect = lower value
[12] = locus YDL214C, strain PRR2, stronger effect = lower value
[13] = locus YDR052C, strain DBF4, stronger effect = lower value
[14] = locus YDR054C, strain cdc34, stronger effect = lower value
[15] = locus YDR226W, strain ADK1, stronger effect = lower value
[16] = locus YDR477W, strain SNF1, stronger effect = lower value
[17] = locus YER123W, strain YCK3, stronger effect = lower value
[18] = locus YER133W, strain GLC7, stronger effect = lower value
[19] = locus YFL009W, strain cdc4, stronger effect = lower value
[20] = locus YFL029C, strain CAK1, stronger effect = lower value
[21] = locus YFR003C, strain YPI1, stronger effect = lower value
[22] = locus YFR019W, strain FAB1, stronger effect = lower value
[23] = locus YFR028C, strain CDC14, stronger effect = lower value
[24] = locus YGR040W, strain KSS1, stronger effect = lower value
[25] = locus YGR052W, strain FMP48, stronger effect = lower value
[26] = locus YGR092W, strain DBF2, stronger effect = lower value
[27] = locus YHR079C, strain IRE1, stronger effect = lower value
[28] = locus YHR082C, strain KSP1, stronger effect = lower value
[29] = locus YHR205W, strain SCH9, stronger effect = lower value
[30] = locus YIL147C, strain SLN1, stronger effect = lower value
[31] = locus YJL095W, strain BCK1, stronger effect = lower value
[32] = locus YJL128C, strain PBS2, stronger effect = lower value
[33] = locus YJL157C, strain FAR1, stronger effect = lower value
[34] = locus YJR016C, strain ILV3, stronger effect = lower value
[35] = locus YJR066W, strain TOR1 (second series), stronger effect = lower value
[36] = locus YJR066W, strain TOR1, stronger effect = lower value
[37] = locus YKL048C, strain ELM1, stronger effect = lower value
[38] = locus YKL067W, strain YNK1, stronger effect = lower value
[39] = locus YKL101W, strain HSL1, stronger effect = lower value
[40] = locus YKL193C, strain SDS22, stronger effect = lower value
[41] = locus YKL203C, strain TOR2, stronger effect = lower value
[42] = locus YLR113W, strain HOG1, stronger effect = lower value
[43] = locus YLR133W, strain CKI1, stronger effect = lower value
[44] = locus YLR403W, strain SFP1, stronger effect = lower value
[45] = locus YML070W, strain DAK1, stronger effect = lower value
[46] = locus YMR001C, strain CDC5, stronger effect = lower value
[47] = locus YMR205C, strain PFK2 (second series), stronger effect = lower value
[48] = locus YMR277W, strain FCP1, stronger effect = lower value
[49] = locus YNL006W, strain LST8, stronger effect = lower value
[50] = locus YNL020C, strain ARK1, stronger effect = lower value
[51] = locus YNL161W, strain CBK1, stronger effect = lower value
[52] = locus YNL183C, strain NPR1, stronger effect = lower value
[53] = locus YNL207W, strain RIO2, stronger effect = lower value
[54] = locus YNL222W, strain SSU72, stronger effect = lower value
[55] = locus YNL307C, strain MCK1 (second series), stronger effect = lower value
[56] = locus YOL078W, strain AVO1, stronger effect = lower value
[57] = locus YOL136C, strain PFK27, stronger effect = lower value
[58] = locus YOR061W, strain CKA2, stronger effect = lower value
[59] = locus YOR119C, strain RIO1, stronger effect = lower value
[60] = locus YOR231W, strain MKK1, stronger effect = lower value
[61] = locus YOR329C, strain SCD5, stronger effect = lower value
[62] = locus YPL031C, strain PHO85, stronger effect = lower value
[63] = locus YPL153C, strain RAD53, stronger effect = lower value
[64] = locus YPL204W, strain HRR25, stronger effect = lower value
[65] = locus YPL209C, strain IPL1, stronger effect = lower value
[66] = locus YPL256C, strain CLN2, stronger effect = lower value
[67] = locus YPR025C, strain CCL1, stronger effect = lower value
[68] = locus YPR106W, strain ISR1, stronger effect = lower value
[69] = locus YPR111W, strain DBF20, stronger effect = lower value
[70] = strain NNK1, stronger effect = lower value
[71] = strain TSCII, stronger effect = lower value

Measured: normalized growth

Cc1c(Cl)cccc1NC(=S)Nc1ccc(Cl)cc1C(=O)c1ccccc1
inactive: locus YAL013W, strain DEP1, stronger effect = lower value 0.999 | locus YBR229C, strain ROT2, stronger effect = lower value 0.991 | locus YCL061C, strain MRC1, stronger effect = lower value 0.985 | [1] 0.993 | locus YDR150W, strain NUM1, stronger effect = lower value 0.987 | locus YEL061C, strain CIN8, stronger effect = lower value 1 | locus YGR078C, strain PAC10, stronger effect = lower value 0.968 | [2] 0.894 | locus YHR087W, strain rtc3, stronger effect = lower value 0.99 | locus YJR043C, strain POL32, stronger effect = lower value 0.989 | locus YJR075W, strain HOC1, stronger effect = lower value 0.971 | locus YLR039C, strain RIC1, stronger effect = lower value 0.907 | locus YLR058C, strain SHM2 (second series), stronger effect = lower value 1.01 | locus YLR085C, strain ARP6, stronger effect = lower value 0.969 | locus YLR262C, strain YPT6, stronger effect = lower value 0.946 | locus YML094W, strain GIM5, stronger effect = lower value 0.98 | locus YMR219W, strain ESC1, stronger effect = lower value 0.991 | locus YMR263W, strain SAP30, stronger effect = lower value 0.993 | locus YMR307W, strain GAS1, stronger effect = lower value 0.924 | locus YNL153C, strain GIM3, stronger effect = lower value 0.984 | locus YNL298W, strain CLA4 (second series), stronger effect = lower value 0.987 | locus YNL322C, strain KRE1, stronger effect = lower value 0.986 | locus YNR030W, strain Alg12, stronger effect = lower value 0.969 | locus YPL055C, strain LGE1, stronger effect = lower value 0.98 | locus YPL241C, strain CIN2, stronger effect = lower value 0.969 | locus YPR135W, strain CTF4, stronger effect = lower value 0.956

Cc1cc(Cl)ccc1NC(=S)NNC(=S)Nc1ccc(F)cc1
active: [2] 0.763
inactive: [3] 0.968 | [4] 0.974 | [5] 0.972 | [6] 0.97 | [7] 0.966 | [8] 0.975 | [9] 0.969 | [1] 0.973 | [10] 0.97 | [11] 0.966 | [12] 0.943 | [13] 0.968 | [14] 0.943 | [15] 0.971 | [16] 0.898 | [17] 0.878 | [18] 0.925 | [19] 0.964 | [20] 0.965 | [21] 0.957 | [22] 0.964 | [23] 0.956 | [24] 0.912 | [25] 1.04 | [26] 0.863 | [27] 0.902 | [28] 0.986 | [29] 0.914 | [30] 0.964 | [31] 0.869 | [32] 0.93 | [33] 0.919 | [34] 0.96 | [35] 0.911 | [36] 0.917 | [37] 0.97 | [38] 0.916 | [39] 0.935 | [40] 0.964 | [41] 0.954 | [42] 0.929 | [43] 0.926 | [44] 0.896 | [45] 0.928 | [46] 0.965 | [47] 0.939 | [48] 0.95 | [49] 0.964 | [50] 0.921 | [51] 0.973 | [52] 0.923 | [53] 0.961 | [54] 0.972 | [55] 0.9 | [56] 0.957 | [57] 0.916 | [58] 0.937 | [59] 0.977 | [60] 0.924 | [61] 0.972 | [62] 0.899 | [63] 0.884 | [64] 0.861 | [65] 0.969 | [66] 0.904 | [67] 0.973 | [68] 0.971 | [69] 0.969 | [70] 0.96 | [71] 0.966

N#CCC(=O)NNC(=S)Nc1ccc(Cl)c(Cl)c1
inactive: [3] 0.991 | [4] 0.985 | [5] 0.981 | [6] 0.983 | [7] 0.991 | [8] 0.987 | [9] 0.986 | [1] 0.981 | [10] 0.98 | [11] 0.974 | [12] 0.938 | [13] 0.988 | [14] 0.98 | [15] 0.982 | [16] 0.929 | [17] 0.895 | [18] 0.92 | [19] 0.98 | [20] 0.989 | [21] 0.979 | [22] 0.969 | [23] 0.979 | [24] 0.93 | [25] 0.955 | [26] 0.965 | [2] 0.931 | [27] 0.965 | [28] 1.04 | [29] 0.96 | [30] 0.986 | [31] 0.932 | [32] 0.943 | [33] 0.931 | [34] 0.978 | [35] 0.913 | [36] 1.07 | [37] 0.97 | [38] 0.936 | [39] 0.942 | [40] 0.975 | [41] 1.01 | [42] 0.881 | [43] 0.96 | [44] 0.963 | [45] 0.93 | [46] 0.979 | [47] 0.942 | [48] 0.982 | [49] 0.984 | [50] 0.964 | [51] 0.981 | [52] 1.04 | [53] 0.978 | [54] 0.984 | [55] 0.962 | [56] 0.975 | [57] 0.95 | [58] 0.95 | [59] 0.988 | [60] 0.975 | [61] 0.985 | [62] 0.916 | [63] 0.916 | [64] 0.917 | [65] 0.987 | [66] 0.956 | [67] 0.988 | [68] 0.975 | [69] 0.976 | [70] 0.988 | [71] 0.983
